Results on 29 compounds are retold here after the supplement of paper PMC6522484.

± gives the standard deviation of the averaged measurements.

Test [1] relates to DLD1. As to the kind of experiment: cell viability (CellTiter-Glo) relative to plate median (fraction of plate median); higher = more viable cells. To be noted: 5 µM; treatment time 24 h; reporter: 7TFP. The method in brief:
(§1)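 Stable lentiviral TCF/Wnt firefly luciferase reporters (7TFP or TCF4/Wnt) were present in the colorectal cancer cell lines used. These cells received library compounds at a final 5 µM for 24 h, and parallel plates were read for firefly luciferase or CellTiterGlo luminescence. Each well was normalised to the plate median, and the value reported is the mean of two independent replicates.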
A general note: In ATP-based viability assays light output follows the ATP content of the culture.

The next test has as its system HCT116. The description is as above. As to conditions: 5 µM; treatment time 24 h; reporter: TCF4/Wnt. The method in brief:
as §1

Test [2] relates to SW480. The description is as above. As to conditions: 5 µM; treatment time 24 h; reporter: 7TFP. The method in brief: as §1
Test [3] relates to DLD1. As to the kind of experiment: TCF/Wnt firefly luciferase reporter signal relative to plate median (fraction of plate median); higher = higher Wnt reporter signal. To be noted: 5 µM; treatment time 24 h; reporter: 7TFP. The method in brief:
as §1
Background: Reporter assays use an easily measured gene product as a stand-in for the process of interest.

Test [4] relates to SW480. The description is as above. To be noted: 5 µM; treatment time 24 h; reporter: 7TFP. The method in brief:
as §1

As for `O=C(O)c1cc(=O)c2cccc(O)c2[nH]1`, the results for the cell viability in the test with DLD1 [1], in the test with HCT116 and in the test on SW480 [2] were 0.932 ± 0.077, 1.07 ± 0.1 and 0.946 ± 0.016, respectively. Besides, the results for the “TCF/Wnt firefly luciferase reporter signal” value in the test with DLD1 [3] and in the test on SW480 [4] were 1.19 ± 0.014 and 1.15 ± 0.021, respectively.
The corresponding values for `COc1cccc2c(C)cc(=O)[nH]c12` are 1.05 ± 0.15, 1.07 ± 0.11, 1.02 ± 0.09, 1.05 ± 0.064 and 1.11 ± 0.085.
Consider `CC(=O)c1c(O)cc(O)cc1O`, for which the figures for the cell viability in the test on DLD1 [1], with HCT116 and in the test with SW480 [2] were 1.02 ± 0.035, 1.03 ± 0.035 and 1.04 ± 0.068, respectively. The “TCF/Wnt firefly luciferase reporter signal” value in the test on DLD1 [3] is 1.08 ± 0.042; with SW480 [4], 0.938 ± 0.033.
For `N[C@@H](Cc1cc(I)c(Oc2cc(I)c(O)c(I)c2)c(I)c1)C(=O)O` the same measures were 1.01 ± 0.037, 1.11 ± 0.042, 0.978 ± 0.018, 1.19 ± 0.057 and 1.17 ± 0.05.
As to `Cn1cnc2c1c(=O)[nH]c(=O)n2C`, the cell viability stood at 1.04 ± 0.028 in the test on DLD1 [1], 1.16 ± 0.092 with HCT116 and 1.03 ± 0.035 with SW480 [2]. Also, the “TCF/Wnt firefly luciferase reporter signal” value was found to be 1.17 in the test on DLD1 [3] and 1.09 ± 0.028 with SW480 [4].
For `COc1ccc(CC(=O)c2ccc(O)cc2O)cc1` the same measures were 0.962 ± 0.054, 0.955 ± 0.14, 0.995 ± 0.036, 1.13 ± 0.057 and 1.07 ± 0.078.
The corresponding values for `CN[C@@H]1[C@@H](O[C@H]2O[C@H](CO)[C@@H](N)[C@H](O)[C@H]2O)OC2C[C@@H](N)[C@@H](O[C@H]3[C@H](O)[C@@H](O)[C@H](N)C[C@@H]3N)OC2[C@@H]1O` (stereo not given in full) are 0.893 ± 0.0028, 0.952 ± 0.03, 0.965 ± 0.037, 1.08 ± 0.028 and 0.88 ± 0.11.
The corresponding values for `Cc1nc2ccccn2c(=O)c1CCN1CCC(C(=O)c2ccc(F)cc2)CC1` are 0.911 ± 0.15, 1.03 ± 0.099, 1.04 ± 0.057, 1.01 ± 0.037 and 0.947 ± 0.017.
On to `CC12CCC(CC1=O)C2(C)C` (stereo not given), for which the cell viability in the test with DLD1 [1] came out at 0.974 ± 0.037; with HCT116 it was 0.941 ± 0.2; in the test with SW480 [2], 1.04 ± 0.05. For the same compound, the “TCF/Wnt firefly luciferase reporter signal” value in the test with DLD1 [3] is 1.02 ± 0.061; with SW480 [4], 0.969 ± 0.14.
Take `CC(=O)O[C@@H]1C[C@H]2C(C)(C)C(=O)C=C[C@]2(C)[C@H]2CC[C@@]3(C)[C@H](c4ccoc4)OC(=O)[C@H]4O[C@]43[C@@]21C`: the cell viability with DLD1 [1] worked out at 1.01 ± 0.025; with HCT116 it was 1.07 ± 0.042; in the test on SW480 [2] it was 0.97 ± 0.018. Moreover, the “TCF/Wnt firefly luciferase reporter signal” value came out at 1.19 ± 0.05 in the test on DLD1 [3] and 1.11 ± 0.028 with SW480 [4].
Regarding `NC[C@H]1O[C@H](O[C@H]2[C@H](O)[C@@H](O[C@H]3O[C@H](CO)[C@@H](O)[C@H](N)[C@H]3O)[C@H](N)C[C@@H]2N)[C@H](N)[C@@H](O)[C@@H]1O`, the figures for the cell viability in the test on DLD1 [1], with HCT116 and with SW480 [2] were 1.11 ± 0.028, 0.997 ± 0.033 and 1.02 ± 0.052, respectively. Also, the “TCF/Wnt firefly luciferase reporter signal” value amounted to 1.03 ± 0.035 in the test with DLD1 [3] and 1.01 ± 0.021 in the test with SW480 [4].
With `C[C@H]1c2cccc(O)c2C(=O)C2=C(O)[C@]3(O)C(=O)C(C(N)=O)=C(O)[C@@H](N(C)C)[C@@H]3[C@@H](O)[C@@H]21`, the cell viability is 0.942 ± 0.096 in the test with DLD1 [1], 0.964 ± 0.033 in the test with HCT116 and 0.975 ± 0.0028 with SW480 [2]. Also, the results for the “TCF/Wnt firefly luciferase reporter signal” value with DLD1 [3] and in the test with SW480 [4] were 0.967 ± 0.23 and 1.03 ± 0.18, respectively.
As for `COc1cc2oc3cc(OC)c(OC)c(CC=C(C)C)c3c(=O)c2c(O)c1CC=C(C)C`, the cell viability in the test with DLD1 [1] came to 1.08 ± 0.16; with HCT116, 1 ± 0.078; in the test on SW480 [2], 1.02 ± 0.054. Also, the “TCF/Wnt firefly luciferase reporter signal” value with DLD1 [3] was 1.1 ± 0.19; in the test with SW480 [4] it was 0.968 ± 0.046.
Regarding `CC(=O)OCC1=C(C(=O)O)N2C(=O)[C@@H](NC(=O)CSc3ccncc3)[C@H]2SC1`, the values for the cell viability in the test with DLD1 [1], in the test on HCT116 and with SW480 [2] were 1.05, 1.065 ± 0.0071 and 1.14 ± 0.14, respectively. Also, the “TCF/Wnt firefly luciferase reporter signal” value with DLD1 [3] was found to be 0.985 ± 0.016; in the test on SW480 [4], 1.06 ± 0.057.
With `COc1ccc2c(c1OC)OC[C@@H](c1ccc(OC)c(OC)c1OC)C2`, the cell viability in the test on DLD1 [1] came out at 1.01 ± 0.069; in the test with HCT116 it was 1.1 ± 0.099; in the test with SW480 [2], 1.06 ± 0.035. The “TCF/Wnt firefly luciferase reporter signal” value was found to be 1.04 ± 0.09 with DLD1 [3] and 0.961 ± 0.055 in the test with SW480 [4].
In the case of `O=C(/C=C/c1ccccc1)c1ccc(O)cc1`, the cell viability is 0.834 ± 0.11 with DLD1 [1], 0.906 ± 0.047 in the test on HCT116 and 0.898 ± 0.013 in the test on SW480 [2]. The “TCF/Wnt firefly luciferase reporter signal” value with DLD1 [3] stood at 0.88 ± 0.1; with SW480 [4], 0.976 ± 0.2.
The corresponding values for `CNCc1ccccc1` are 1.03 ± 0.014, 1.125 ± 0.0071, 1.03 ± 0.021, 1.03 ± 0.067 and 1.045 ± 0.0071.
For the compound `CC(C)=CCOc1cc2oc(=O)ccc2cc1O`, the cell viability in the test with DLD1 [1] was determined as 1.08 ± 0.014; with HCT116 it was 1.19 ± 0.11; with SW480 [2] it was 1.04 ± 0.028. Further, the “TCF/Wnt firefly luciferase reporter signal” value came to 1.005 ± 0.0071 with DLD1 [3] and 1.07 ± 0.064 with SW480 [4].
In the case of `C[C@H]1C[C@@H]2[C@H]([C@@H](O)C[C@@]3(C)[C@H]2CC[C@]3(O)C(=O)CO)[C@@]2(C)C=CC(=O)C=C12`, the cell viability in the test with DLD1 [1] came out at 1.01 ± 0.029; in the test with HCT116 it was 1.02 ± 0.056; with SW480 [2] it was 1.04 ± 0.014. In addition, the “TCF/Wnt firefly luciferase reporter signal” value in the test with DLD1 [3] was 0.9235 ± 0.005; in the test on SW480 [4], 1.02 ± 0.062.
For the compound `CCN(CC)C(C)CN1c2ccccc2Sc2ccccc21` (stereo not given), the cell viability in the test on DLD1 [1] worked out at 1.07 ± 0.11; in the test with HCT116, 1.02 ± 0.12; in the test on SW480 [2], 0.998 ± 0.045. Besides, the “TCF/Wnt firefly luciferase reporter signal” value came out at 0.927 ± 0.3 in the test with DLD1 [3] and 1.05 ± 0.078 in the test with SW480 [4].
For `CC(=O)O[C@]1(C(C)=O)CC[C@H]2[C@@H]3C=C(Cl)C4=CC(=O)CC[C@]4(C)[C@H]3CC[C@@]21C` the same measures were 0.905 ± 0.016, 0.972 ± 0.082, 1.04 ± 0.042, 0.9805 ± 0.0064 and 1.06 ± 0.088.
The corresponding values for `CCCc1nc(C(C)(C)O)c(C(=O)OCc2oc(=O)oc2C)n1Cc1ccc(-c2ccccc2-c2nnn[nH]2)cc1` are 0.99 ± 0.015, 0.978 ± 0.045, 1.01 ± 0.047, 1.11 ± 0.11 and 1.11 ± 0.042.
On to `Oc1ccc(Cl)c2cccnc12`, for which the values for the cell viability in the test on DLD1 [1], in the test with HCT116 and with SW480 [2] were 1.025 ± 0.0071, 0.988 ± 0.032 and 1.02 ± 0.021, respectively. In addition, the “TCF/Wnt firefly luciferase reporter signal” value with DLD1 [3] came to 0.935 ± 0.069; in the test on SW480 [4], 1.09 ± 0.042.
The corresponding values for `COc1cc(O)c2c(=O)cc(C)oc2c1CC=C(C)C` are 1.04 ± 0.057, 1.06 ± 0.078, 1.04 ± 0.035, 0.91 ± 0.04 and 0.991 ± 0.15.
Regarding `Cc1nc(C)c(Cl)c(O)c1Cl`, the cell viability with DLD1 [1] was determined as 1.1 ± 0.099; in the test on HCT116, 1.03 ± 0.11; in the test on SW480 [2], 1.004 ± 0.0085. Further, the “TCF/Wnt firefly luciferase reporter signal” value with DLD1 [3] turned out to be 0.99 ± 0.029; with SW480 [4], 0.917 ± 0.059.
Take `CC(=O)Oc1ccc(-c2cc(=O)c3c(OC(C)=O)cc(OC(C)=O)cc3o2)cc1`: the cell viability in the test on DLD1 [1] turned out to be 0.993 ± 0.038; in the test on HCT116, 0.934 ± 0.093; with SW480 [2] it was 0.9365 ± 0.005. Moreover, the figures for the “TCF/Wnt firefly luciferase reporter signal” value with DLD1 [3] and in the test with SW480 [4] were 1.01 ± 0.021 and 0.926 ± 0.011, respectively.
Turning to `CCCc1nn(C)c2c(=O)[nH]c(-c3cc(S(=O)(=O)N4CCN(C)CC4)ccc3OCC)nc12`, the cell viability in the test with DLD1 [1] stood at 1 ± 0.067; with HCT116, 0.981 ± 0.21; in the test with SW480 [2], 0.978 ± 0.013. The “TCF/Wnt firefly luciferase reporter signal” value in the test with DLD1 [3] amounted to 1.02 ± 0.042; with SW480 [4] it was 1.09 ± 0.028.
With `COc1ccc(C(=O)Oc2ccc(/C=N/NC(N)=O)cc2)cc1` [Anthramycin derivative (C16H15N3O4)], the cell viability worked out at 1.2 ± 0.2 in the test on DLD1 [1], 0.991 ± 0.07 with HCT116 and 1.02 ± 0.071 with SW480 [2]. Further, the “TCF/Wnt firefly luciferase reporter signal” value with DLD1 [3] is 0.938 ± 0.12; in the test with SW480 [4], 1.05 ± 0.028.
For `COc1cc(C)c(C(=O)Oc2cc(C)c(C(=O)O)c(O)c2C)c(OC)c1C` the same measures were 0.961 ± 0.033, 1.025 ± 0.0071, 0.987 ± 0.047, 0.953 ± 0.034 and 1 ± 0.099.
